According to PubChem BioAssay:
The source made the active and inactive calls.

How the values were obtained:
[1] = optical density shifts of acrAB sulA E. coli – strain DRC41, OD650, 48 h, E. coli filamentation inducer project, primary screen (AID 1152); settings: higher = more signal, called active from +8 up or from −8 down;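 further: E. coli MC1000 strain DRC41 lacking acrAB efflux pump and sulA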
[2] = probe aLefty1 binding on compound microarray – biochemical, small-molecule microarray, 635/667 nm fluorescence, primary screen (AID 1153); settings: higher = more signal;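 further: score merges spot fluorescence with signal-to-noise ratio from the scanned slide images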
[3] = plasmodial surface anion channel blockers, osmotic lysis – cell-based, P. falciparum Indochina, OD700, 1 h, primary screen (AID 1154); settings: P. falciparum Indochina infected RBC osmotic lysis, higher = more signal, called active from +8 up or from −8 down
[4] = plasmodial surface anion channel blockers, osmotic lysis – cell-based, P. falciparum Indochina, OD700, 2 h, primary screen (AID 1155);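 further: lysis reports solute entry through the parasite surface anion channel PSAC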; settings: P. falciparum Indochina infected erythrocytes, higher = more signal, called active from +8 up or from −8 down
[5] = changes in parasitized red cell lysis, either direction – P. falciparum Indochina, OD700, 3 h, PSAC antagonist project, primary screen (AID 1156); settings: P. falciparum-infected erythrocytes, osmotic lysis, higher = more signal, called active from +8 up or from −8 down
[6] = plasmodial surface anion channel blockers, osmotic lysis – cell-based, P. falciparum Indochina, OD700, 18 h, primary screen (AID 1157); settings: P. falciparum Indochina infected erythrocytes, osmotic lysis OD700, 18 h; higher = more signal, called active from +8 up or from −8 down
[7] = S6 kinase pathway phospho-S6 level changes – cell-based, A549, cytoblot, luminescence, serum-stimulated, primary screen (AID 1158); settings: 5 h, higher = more signal;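 further: serum-stimulated A549 lung adenocarcinoma cells; signal is phosphorylated S6 detected by cytoblot immunostaining with HRP secondary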
[8] = biological target: NADPH oxidase 2 (Homo sapiens) (UniProt P04839); assay: compounds shifting NOX2 Amplex Red fluorescence – cell-based, HEK293-NOX2, PMA-stimulated, NOX inhibitor project, primary screen (AID 1159); settings: 45 min, higher = more signal, called active from +8 up or from −8 down; further: test concentration not given here
[9] = biological target: NADPH oxidase 4 (Homo sapiens) (UniProt Q9NPH5); assay: compounds shifting NOX4 Amplex Red fluorescence – cell-based, HEK293-NOX4, tetracycline-induced, NOX inhibitor project, primary screen (AID 1160); settings: HEK293-NOX4, Amplex Red H2O2 fluorescence, 45 min; higher = more signal, called active from +8 up or from −8 down
[10] = biological target: NADPH oxidase 5 (Homo sapiens) (UniProt Q96PH1); assay: compounds shifting NOX5 Amplex Red fluorescence – cell-based, HEK293-NOX5, NOX inhibitor project, primary screen (AID 1161); settings: HEK293-NOX5, ionomycin, 45 min, higher = more signal
[11] = compound effects on lung adenocarcinoma cell viability – A549, calcein-AM fluorescence, 48 h, basal, profiling panel (AID 1162); settings: higher = more signal; further: test concentration not given here
[12] = compound effects on differentiated 3T3-L1 adipocyte viability – cell-based, 3T3-L1 adipocytes, calcein-AM fluorescence, 48 h, basal, profiling panel (AID 1163); settings: 3T3-L1 adipocytes viability, higher = more signal; further: test concentration not given here
[13] = compound effects on hepatocellular carcinoma cell viability – HepG2, calcein-AM fluorescence, 48 h, basal, profiling panel (AID 1164); settings: higher = more signal; further: test concentration not given here
[14] = compound effects on multiple myeloma cell viability – MM1S, calcein-AM fluorescence, 48 h, basal, profiling panel (AID 1165); settings: higher = more signal;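 further: viability of MM1S multiple myeloma cells under basal unstimulated conditions; test concentration not given here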
[15] = calcein-AM signal in unstimulated myeloma cells – cell-based, calcein-AM fluorescence, 48 h, PK04 Diversity Set, profiling panel (AID 1166); settings: RPMI8226 myeloma viability, higher = more signal;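 further: cells grown under basal conditions without added stimulus; test concentration not given here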
[16] = JC-1 mitochondrial signal, unstimulated HepG2 cells – cell-based, JC-1 fluorescence, 24 h, 100 nL compound, profiling panel (AID 1167); settings: HepG2 mitochondrial potential, higher = more signal; further: test concentration not given here
[17] = JC-1 mitochondrial signal, unstimulated adipocytes – cell-based, JC-1 fluorescence, 3T3-L1 adipocytes, 24 h, 100 nL compound, profiling panel (AID 1168); settings: JC-1 mitochondrial fluorescence, higher = more signal, called active from +8 up or from −8 down; further: test concentration not given here
[18] = JC-1 mitochondrial signal, unstimulated myeloma cells – cell-based, JC-1 fluorescence, RPMI8226, 24 h, 100 nL compound, profiling panel (AID 1169); settings: JC-1 mitochondrial potential fluorescence, higher = more signal; further: test concentration not given here
[19] = JC-1 mitochondrial signal, unstimulated MM1S myeloma – cell-based, JC-1 fluorescence, 24 h, 100 nL compound, profiling panel (AID 1170); settings: MM1S mitochondrial potential, higher = more signal; further: test concentration not given here
[20] = resazurin metabolic signal in A549 cells – cell-based, resazurin fluorescence, 24 h, PK04 Diversity Set, profiling panel (AID 1171); settings: A549 viability, higher = more signal, called active from +8 up or from −8 down; further: test concentration not given here

Chain of NADPH oxidase 2 (Homo sapiens) (P04839 whole entry, looked up): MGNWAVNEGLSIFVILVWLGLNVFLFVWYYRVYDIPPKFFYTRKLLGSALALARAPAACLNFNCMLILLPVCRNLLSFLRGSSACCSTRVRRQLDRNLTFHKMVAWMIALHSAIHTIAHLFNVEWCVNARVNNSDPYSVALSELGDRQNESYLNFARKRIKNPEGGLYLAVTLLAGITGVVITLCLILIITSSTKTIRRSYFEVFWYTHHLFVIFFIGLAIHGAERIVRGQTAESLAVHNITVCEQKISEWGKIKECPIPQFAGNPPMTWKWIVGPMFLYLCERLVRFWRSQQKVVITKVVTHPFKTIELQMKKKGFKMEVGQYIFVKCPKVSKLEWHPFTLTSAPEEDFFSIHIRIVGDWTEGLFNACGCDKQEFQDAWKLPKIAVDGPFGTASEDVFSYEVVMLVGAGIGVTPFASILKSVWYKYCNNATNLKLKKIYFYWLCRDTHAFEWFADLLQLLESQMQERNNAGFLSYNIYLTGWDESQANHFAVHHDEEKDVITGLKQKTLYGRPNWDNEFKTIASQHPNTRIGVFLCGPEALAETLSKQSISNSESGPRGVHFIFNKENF
Chain of NADPH oxidase 4 (Homo sapiens) (Q9NPH5 whole entry, looked up): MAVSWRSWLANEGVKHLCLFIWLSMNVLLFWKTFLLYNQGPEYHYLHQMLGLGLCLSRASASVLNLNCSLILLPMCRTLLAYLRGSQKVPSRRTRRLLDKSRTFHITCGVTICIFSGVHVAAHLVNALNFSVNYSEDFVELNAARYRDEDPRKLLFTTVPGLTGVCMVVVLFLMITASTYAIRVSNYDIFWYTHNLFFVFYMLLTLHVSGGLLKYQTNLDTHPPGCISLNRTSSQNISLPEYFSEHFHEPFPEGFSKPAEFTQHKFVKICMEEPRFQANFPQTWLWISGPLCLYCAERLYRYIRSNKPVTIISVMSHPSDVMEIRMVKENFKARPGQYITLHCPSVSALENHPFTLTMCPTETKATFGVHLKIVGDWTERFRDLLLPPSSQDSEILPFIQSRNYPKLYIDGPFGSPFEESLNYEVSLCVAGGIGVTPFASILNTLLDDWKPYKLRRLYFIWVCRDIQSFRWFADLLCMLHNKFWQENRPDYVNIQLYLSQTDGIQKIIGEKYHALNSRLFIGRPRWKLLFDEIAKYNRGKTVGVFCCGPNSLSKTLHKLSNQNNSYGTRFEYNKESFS
Chain of NADPH oxidase 5 (Homo sapiens) (Q96PH1 whole entry, looked up): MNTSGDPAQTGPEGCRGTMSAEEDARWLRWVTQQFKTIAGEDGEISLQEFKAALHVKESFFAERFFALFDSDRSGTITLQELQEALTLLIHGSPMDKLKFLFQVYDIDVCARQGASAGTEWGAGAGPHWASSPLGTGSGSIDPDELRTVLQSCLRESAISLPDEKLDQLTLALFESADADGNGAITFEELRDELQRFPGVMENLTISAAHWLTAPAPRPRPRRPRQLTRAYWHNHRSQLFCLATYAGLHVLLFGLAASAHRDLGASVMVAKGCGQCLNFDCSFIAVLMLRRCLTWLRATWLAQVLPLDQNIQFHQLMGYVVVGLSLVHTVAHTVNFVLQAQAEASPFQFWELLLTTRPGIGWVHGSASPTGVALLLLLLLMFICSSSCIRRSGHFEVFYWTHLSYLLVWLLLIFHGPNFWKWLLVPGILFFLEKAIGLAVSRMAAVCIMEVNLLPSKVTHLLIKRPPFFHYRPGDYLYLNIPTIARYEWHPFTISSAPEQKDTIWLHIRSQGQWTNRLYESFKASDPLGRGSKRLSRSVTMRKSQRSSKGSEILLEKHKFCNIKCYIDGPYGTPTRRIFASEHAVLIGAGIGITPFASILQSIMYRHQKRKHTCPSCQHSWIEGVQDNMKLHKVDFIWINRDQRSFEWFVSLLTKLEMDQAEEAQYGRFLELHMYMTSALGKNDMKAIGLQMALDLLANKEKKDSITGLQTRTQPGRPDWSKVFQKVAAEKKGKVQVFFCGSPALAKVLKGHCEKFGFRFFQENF

In the case of `CCN(CC)c1ccc(N2CC=CC34O[C@@H]5C=CCOC(=O)[C@@H]5[C@H]3C(=O)N(CCO)[C@@H]4C2=O)cc1` (stereo not given in full), the z-score [1] is reported as 1.51 (inactive), the composite z-score [2] is reported as 0.0434 and the z-score [3] is reported as 0.116 (inactive). The z-score [4] was 0.0907 (inactive), the z-score [5] was 0.714 (inactive) and the z-score [6] was -0.0665 (inactive). For the same compound, the z-score [7] was -0.221, the z-score [8] was -0.0361 (inactive) and the z-score [9] was 0.364 (inactive). For the same compound, the z-score [10] was 0.613, the z-score [11] was 1.22 and the z-score [12] was 0.273. It also gave a z-score [13] of 0.662, a z-score [14] of -0.783 and a z-score [15] of 0.38. For the same compound, the z-score [16] was 0.396, the z-score [17] was 0.537 (inactive) and the z-score [18] was -0.0585. For the same compound, the z-score [19] was 0.0601 and the z-score [20] was 0.588 (inactive).

With `CN(C)CCCCNC(=O)[C@H]1C[C@H]2C(=O)NCC(=O)N2[C@H]1c1cccc(OCCO)c1` the z-score [1] was 1.06 (inactive), the composite z-score [2] was -0.007 and the z-score [3] was 0.799 (inactive). For the same compound, the z-score [4] was 0.33 (inactive), the z-score [5] was -0.0825 (inactive) and the z-score [6] was 0.129 (inactive). For the same compound, the z-score [7] was -0.0315, the z-score [8] was -0.241 (inactive) and the z-score [9] was 0.382 (inactive). The z-score [10] was 1.05, the z-score [11] was 1.11 and the z-score [12] was -0.237. For the same compound, the z-score [13] was -0.13, the z-score [14] was 0.585 and the z-score [15] was 0.0875. For the same compound, the z-score [16] was 0.348, the z-score [17] was 0.871 (inactive) and the z-score [18] was -0.223. The z-score [19] was -0.348 and the z-score [20] was 1.26 (inactive).

With `CC(C)[Si](C#CCCCC#N)(O[C@H](c1ccccc1)c1cn([C@H](C)c2ccccc2)nn1)C(C)C` the z-score [1] was 1.03 (inactive), the composite z-score [2] was -0.0984 and the z-score [3] was 1.66 (inactive). The z-score [4] was 0.878 (inactive), the z-score [5] was 0.0478 (inactive) and the z-score [6] was 0.211 (inactive). The z-score [7] was 0.147, the z-score [8] was 1.19 (inactive) and the z-score [9] was 0.406 (inactive). It also gave a z-score [10] of 0.255, a z-score [11] of -1.38 and a z-score [12] of -0.348. The z-score [13] was 0.571, the z-score [14] was -0.057 and the z-score [15] was -2.68. For the same compound, the z-score [16] was 6.54, the z-score [17] was -0.289 (inactive) and the z-score [18] was 0.0785. For the same compound, the z-score [19] was -0.733 and the z-score [20] was 1.07 (inactive).

For `COC(=O)C(CC#Cc1ccc2c(c1)[C@]1(C(=O)N2)[C@H](c2ccc(O)cc2)N2[C@H](c3ccccc3)[C@H](c3ccccc3)OC(=O)[C@H]2[C@@H]1C(=O)N1CCc2cc(OC)c(OC)cc2C1)C(=O)OC`, the z-score [1] was -0.958 (inactive), the composite z-score [2] was 0.156 and the z-score [3] was 1.4 (inactive). The z-score [4] was 0.923 (inactive), the z-score [5] was 0.848 (inactive) and the z-score [6] was 0.591 (inactive). The z-score [7] was -0.747, the z-score [8] was 2.05 (inactive) and the z-score [9] was 0.706 (inactive). It also gave a z-score [10] of 0.218, a z-score [11] of -0.581 and a z-score [12] of -0.959. For the same compound, the z-score [13] was -0.184, the z-score [14] was -1.71 and the z-score [15] was -4.43. The z-score [16] was -2.15, the z-score [17] was 0.124 (inactive) and the z-score [18] was -1.22. The z-score [19] was -1.03 and the z-score [20] was -0.0149 (inactive).

For `COCCOC(=O)N1C(=O)[C@@]2(c3cc(C#CCC(C(=O)OC)C(=O)OC)ccc31)[C@H](C(N)=O)[C@H]1C(=O)O[C@H](c3ccccc3)[C@H](c3ccccc3)N1[C@@H]2c1ccc(OCCO)cc1`, the z-score [1] was -0.886 (inactive), the composite z-score [2] was 0.146 and the z-score [3] was 28.9 (active). The z-score [4] was 16.1 (active), the z-score [5] was -1.71 (inactive) and the z-score [6] was 2.01 (inactive). For the same compound, the z-score [7] was -0.275, the z-score [8] was 1.75 (inactive) and the z-score [9] was 1.24 (inactive). The z-score [10] was 0.515, the z-score [11] was -0.0635 and the z-score [12] was 0.0923. For the same compound, the z-score [13] was 0.103, the z-score [14] was -2.16 and the z-score [15] was -3.21. For the same compound, the z-score [16] was -1.47, the z-score [17] was 0.47 (inactive) and the z-score [18] was -1.09. For the same compound, the z-score [19] was -1.26 and the z-score [20] was 0.214 (inactive).

In the case of `CC(C)=CCN(C(=O)C#Cc1ccccc1)[C@H](CO)c1ccccc1`, the z-score [1] is reported as -4.56 (inactive), the composite z-score [2] is reported as -0.0876 and the z-score [3] is reported as 16.8 (active). The z-score [4] was 3.67 (inactive), the z-score [5] was -2.25 (inactive) and the z-score [6] was 0.402 (inactive). For the same compound, the z-score [7] was 0.21, the z-score [8] was 2.15 (inactive) and the z-score [9] was -1 (inactive). The z-score [10] was -3.76, the z-score [11] was -3.88 and the z-score [12] was -0.522. It also gave a z-score [13] of -5.06, a z-score [14] of -3.2 and a z-score [15] of -4.1. For the same compound, the z-score [16] was -3.07, the z-score [17] was 0.983 (inactive) and the z-score [18] was -1.24. For the same compound, the z-score [19] was -2.54 and the z-score [20] was -2.45 (inactive).

In the case of `CCCCC(=C=CC[C@@H](O)c1cccc(OCCO)c1)CCO`, the z-score [1] is reported as 0.896 (inactive), the composite z-score [2] is reported as -0.142 and the z-score [3] is reported as 6.54 (inactive). The z-score [4] was 1.02 (inactive), the z-score [5] was 0.842 (inactive) and the z-score [6] was 0.528 (inactive). For the same compound, the z-score [7] was 1.3, the z-score [8] was -0.681 (inactive) and the z-score [9] was -0.283 (inactive). The z-score [10] was -1.8, the z-score [11] was 1.58 and the z-score [12] was -0.634. For the same compound, the z-score [13] was 0.98, the z-score [14] was 0.859 and the z-score [15] was 0.0922. For the same compound, the z-score [16] was 0.416, the z-score [17] was 1.27 (inactive) and the z-score [18] was 0.044. The z-score [19] was -1.09 and the z-score [20] was 1.06 (inactive).

With `COCCOC(=O)N1C(=O)[C@@]2(c3cc(C#CC4(O)CCCCCC4)ccc31)[C@H](c1ccccc1OCCO)N1[C@H](c3ccccc3)[C@H](c3ccccc3)OC(=O)[C@H]1[C@@H]2C(=O)N1CCCCCCC1` the z-score [1] was 0.499 (inactive), the composite z-score [2] was 2.49 and the z-score [3] was 0.257 (inactive). The z-score [4] was 0.755 (inactive), the z-score [5] was 0.196 (inactive) and the z-score [6] was 0.653 (inactive). The z-score [7] was 0.119, the z-score [8] was 0.297 (inactive) and the z-score [9] was 0.104 (inactive). It also gave a z-score [10] of 1.13, a z-score [11] of -0.971 and a z-score [12] of 0.723. The z-score [13] was 0.818, the z-score [14] was -1.45 and the z-score [15] was -1.99. For the same compound, the z-score [16] was -0.286, the z-score [17] was 0.454 (inactive) and the z-score [18] was -0.557. The z-score [19] was -1.34 and the z-score [20] was -0.141 (inactive).

For `O=C1OCCC=C[C@H]2OC34C=CCN(CCN5CCOCC5)C(=O)[C@H]3N(CCCO)C(=O)[C@@H]4C12` (stereo not given in full), the z-score [1] was 0.274 (inactive), the composite z-score [2] was -0.0464 and the z-score [3] was 0.377 (inactive). The z-score [4] was -1.35 (inactive), the z-score [5] was 0.901 (inactive) and the z-score [6] was -1.73 (inactive). The z-score [7] was 0.41, the z-score [8] was -0.433 (inactive) and the z-score [9] was -1.97 (inactive). The z-score [10] was -0.183, the z-score [11] was 0.531 and the z-score [12] was 0.473. It also gave a z-score [13] of 0.127, a z-score [14] of -0.0305 and a z-score [15] of -0.0605. For the same compound, the z-score [16] was -0.338, the z-score [17] was 1.33 (inactive) and the z-score [18] was 0.398. The z-score [19] was -0.139 and the z-score [20] was -0.784 (inactive).
